What was measured:
Assay type in all cases: functional
Plasmodium falciparum [1] = experiment: GSK_TCMDC: Inhibition of Plasmodium falciparum 3D7 in whole red blood cells, using parasite LDH activity as an index of growth. Test compounds present at 2uM
Plasmodium falciparum [2] = experiment: GSK_TCMDC: Inhibition of Plasmodium falciparum Dd2 in whole red blood cells, using parasite LDH activity as an index of growth. Test compounds present at 2uM
HepG2 = experiment: GSK_TCMDC: Percent inhibition of human HepG2 cell line. Test compounds present at 10uM.

Row | Structure (SMILES) | Inhibition (Plasmodium falciparum [1]) [%] | Inhibition (Plasmodium falciparum [2]) [%] | Inhibition (HepG2) [%]
1 | CCOc1ccc(C(C)NC(=O)Cc2ccccc2F)cc1OCC (stereo not given) | 96 | 44 | 15
2 | CC(=O)Nc1cccc(C(=O)Nc2ccc(-c3cccc(-c4nc5cc(C(F)(F)F)ccc5[nH]4)c3)cc2)c1 | 100 | 85 | 81
3 | COc1c(C2CCN(CCN3CCC(NC(=O)c4ccc(-c5ccc(C(F)(F)F)cc5)cc4)CC3)CC2)ccc2c1CCCC2 | 82 | 35 | 42
4 | COc1ccc(Br)cc1/C=C/C(=O)Nc1ccc(C2CCN(C)CC2)cc1.O=CO | 100 | 61 | 11
5 | Cc1cccc2nc(-c3ccc(-c4ccc(CNCc5ccc(CN)cc5)cc4)cc3)[nH]c12.O=C(O)C(F)(F)F | 100 | 46 | 14
6 | COc1cccc(-c2ccc(C(=O)NC3CCN(Cc4ccc(C(C)(C)C)cc4)CC3)s2)c1.O=C(O)C(F)(F)F | 85 | 23 | 43
7 | CCN(CC)CCOc1cc2c(cc1Br)-c1cc(Br)c(OCCN(CC)CC)cc1C2=NO.Cl | 100 | 98 | 99
8 | COc1ccc(CNCc2cccc(-c3cccc(-c4nc5ccccc5[nH]4)c3)c2)cc1.O=C(O)C(F)(F)F | 100 | 50 | 24
9 | O=c1cc(NCCCNCc2cc(C(F)(F)F)ccc2F)[nH]c2ccccc12 | 94 | 43 | 0
10 | Nc1c2ccccc2nc2cc(C(F)(F)F)ccc12 | 100 | 49 | 8

Reference: ChEMBL document CHEMBL1157539, “Thousands of chemical starting points for antimalarial lead identification” (Nature, 2010)
